Drawing on PubChem BioAssay, this text covers z-score and composite z-score for 13 compounds.

Active and inactive are the calls of the source. Unless noted, the rule behind the calls is not given here.

Experiment [1] is described as follows: HepG2 liver cancer cell viability effects, profiling panel, resazurin fluorescence, 24 h, PK04 Diversity Set (AID 1172). Note: test concentration not given here. Particulars: higher = more signal.
A short description of experiment [2]: basal S. cerevisiae growth modulation, no modifier, primary screen, OD600, strain BY4716, 24 h, basal condition (AID 1173). The following applies: OD600, 24 h, higher = more signal, called active from +8 up or from −8 down.
Experiment [3] in a line: MM1S myeloma cell viability, profiling panel, resazurin fluorescence, basal, 24 h, PK04 Diversity Set (AID 1174). Note: test concentration not given here. Particulars: higher = more signal, called active from +8 up or from −8 down. A general note: Alamar Blue is a resazurin reagent that responds to reducing activity.
Experiment [4] addresses Dihydroorotate dehydrogenase (quinone), mitochondrial (Plasmodium falciparum (isolate 3D7)) (UniProt Q08210). The experiment is described as follows: PfDHODH enzyme inhibitors, primary screen, biochemical, C-terminal His tag, absorbance 600 nm (AID 1175).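 Note: recombinant parasite enzyme with a five histidine tag at its C terminus; test concentration not given here.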 The following applies: DCIP absorbance 600 nm, higher = more signal, called active from +8 up or from −8 down.
The nature of experiment [5]: P. aeruginosa biofilm formation inhibitors, primary screen, strain PAO1, LB-PBS medium, absorbance 600 nm (AID 1176). Note: test concentration not given here. Particulars: P. aeruginosa PAO1 growth/biofilm, A600, 12 h; higher = more signal.
Experiment [6] in a line: S. cerevisiae RM11-1a growth modifiers, primary screen, strain RM11-1a, OD600, basal, 24 h (AID 1177).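 Note: cultures grown under basal conditions with no added stressor; test concentration not given here.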 Particulars: OD600, 24 h, higher = more signal, called active from +8 up or from −8 down.
Experiment [7] can be described thus: E. coli acrAB mutant growth effects, primary screen, E. coli filamentation inducers, strain DRC39, OD650, 24 h (AID 1178).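 Note: growth measured as culture turbidity by optical density at 650 nm; test concentration not given here.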 Particulars: higher = more signal, called active from +8 up or from −8 down.
Experiment [8] is described as follows: E. coli acrAB mutant growth effects, primary screen, E. coli filamentation inducers, strain DRC39, OD650, 48 h (AID 1179).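 Note: screen aims at cell division blockers that make cells filament.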 Particulars: E. coli DRC39 delta-acrAB growth, higher = more signal, called active from +8 up or from −8 down.
Experiment [9] in a line: RPMI8226 myeloma cell viability, profiling panel, resazurin fluorescence, basal, 24 h, PK04 Diversity Set (AID 1180).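 Note: RPMI8826 multiple myeloma cell line at 5000 cells per well; test concentration not given here.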 Particulars: higher = more signal.
Experiment [10] concerns the target E3 ubiquitin-protein ligase XIAP (Homo sapiens) (UniProt P98170). In words: XIAP binders, primary screen, biophysical, small-molecule microarray, fluorescence 635 nm (AID 1181).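 Note: score merges 667 nm emission and signal to noise over triplicate slides.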 The following applies: small-molecule microarray binding, higher = more signal.

Sequence of Dihydroorotate dehydrogenase (quinone), mitochondrial (Plasmodium falciparum (isolate 3D7)) (Q08210 whole entry, looked up): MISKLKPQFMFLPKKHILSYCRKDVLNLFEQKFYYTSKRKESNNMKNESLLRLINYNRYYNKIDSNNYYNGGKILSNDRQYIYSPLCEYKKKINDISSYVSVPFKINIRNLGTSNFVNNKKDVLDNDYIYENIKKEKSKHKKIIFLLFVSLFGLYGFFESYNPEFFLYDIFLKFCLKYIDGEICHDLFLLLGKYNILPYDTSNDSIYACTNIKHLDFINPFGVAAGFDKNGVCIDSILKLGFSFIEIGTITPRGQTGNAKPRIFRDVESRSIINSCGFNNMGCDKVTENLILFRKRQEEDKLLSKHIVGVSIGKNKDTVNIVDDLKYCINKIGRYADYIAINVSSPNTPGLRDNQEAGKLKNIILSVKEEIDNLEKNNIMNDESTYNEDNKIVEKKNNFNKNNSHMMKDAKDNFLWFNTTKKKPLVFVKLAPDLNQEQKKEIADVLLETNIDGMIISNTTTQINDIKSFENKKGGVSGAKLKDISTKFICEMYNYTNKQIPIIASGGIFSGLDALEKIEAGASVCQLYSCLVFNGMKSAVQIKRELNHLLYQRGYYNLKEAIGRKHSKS
Sequence of E3 ubiquitin-protein ligase XIAP (Homo sapiens) (P98170 whole entry, looked up): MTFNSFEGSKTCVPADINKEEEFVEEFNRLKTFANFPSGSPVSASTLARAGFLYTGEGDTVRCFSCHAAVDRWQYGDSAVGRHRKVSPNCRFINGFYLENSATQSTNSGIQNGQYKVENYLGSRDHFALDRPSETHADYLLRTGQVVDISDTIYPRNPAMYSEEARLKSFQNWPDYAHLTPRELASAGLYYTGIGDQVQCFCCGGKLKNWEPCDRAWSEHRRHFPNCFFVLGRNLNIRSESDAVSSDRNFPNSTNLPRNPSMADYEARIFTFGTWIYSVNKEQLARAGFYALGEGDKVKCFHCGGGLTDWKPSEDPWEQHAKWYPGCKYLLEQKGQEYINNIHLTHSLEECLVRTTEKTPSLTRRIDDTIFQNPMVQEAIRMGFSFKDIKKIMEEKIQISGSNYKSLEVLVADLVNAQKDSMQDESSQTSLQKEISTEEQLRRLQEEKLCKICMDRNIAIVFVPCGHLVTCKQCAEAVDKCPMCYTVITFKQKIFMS

`C=C(CCCC)C(=O)CC[C@H](OC(=O)c1cccnc1)c1ccc(OCCO)cc1`: the z-score in [1] is -0.91; in [2], -0.329 (inactive); in [3] it was -3.27 (inactive); in [5] it was 1.09 (inactive); in experiment [6], 1.32 (inactive); in experiment [7], -0.911 (inactive). In addition, the z-score in [8] is -0.855 (inactive); in experiment [9], -3.01. Besides, the values for the composite z-score in experiment [4] and in experiment [10] were -0.816 (inactive) and 0.0322, respectively.

Regarding `Cc1ccc(S[C@]2(C(=O)O)CC(=O)N(Cc3ccccc3C(F)(F)F)[C@@H]2c2ccc(CO)cc2I)cc1`, the z-score in [1] is 0.484; in [2], -5.47 (inactive); in experiment [3] it was -2.29 (inactive); in experiment [5], 0.304 (inactive); in experiment [6], -1.22 (inactive); in [7] it was 0.0985 (inactive). Also, the z-score in [8] is -0.367 (inactive); in experiment [9], -1.78. For the same compound, the composite z-score is -0.358 (inactive) in [4] and -0.0076 in [10].

Take `C=CCOC(=O)[C@H]1[C@@H]2C(=O)O[C@@H](c3ccccc3)[C@@H](c3ccccc3)N2[C@@H](c2ccc(OCCOC(=O)[C@H]3C[C@H]4C(=O)N[C@@H](CCCCN(C)C)C(=O)N4[C@H]3c3cccc(OCCO)c3)cc2)[C@]12C(=O)Nc1ccc(I)cc12`: the z-score in [1] is -0.0574; in experiment [2] it was 0.626 (inactive); in experiment [3], -0.865 (inactive); in experiment [5], 0.808 (inactive); in experiment [6], 1.75 (inactive); in experiment [7] it was -0.548 (inactive). Further, the z-score in experiment [8] was -1.02 (inactive); in experiment [9] it was -0.316. Also, the composite z-score in experiment [4] was 1.71 (inactive); in experiment [10], 0.194.

As to `O=C1N(CCS(=O)(=O)c2ccccc2)c2ccccc2[C@@H]2OC(c3ccc(OCCCO)cc3)=N[C@]12Cc1ccccc1`, the z-score in [1] was 0.292; in experiment [2], -0.237 (inactive); in experiment [3], -3.11 (inactive); in experiment [5] it was 0.755 (inactive); in [6] it was 0.289 (inactive); in [7] it was 1.11 (inactive). Further, the z-score in experiment [8] was 1.03 (inactive); in experiment [9], -1.95. For the same compound, the composite z-score was -1.52 (inactive) in [4] and 0.0999 in experiment [10].

For `CCCCN1CC=CC23O[C@@H]4C=CCCOC(=O)C4[C@H]2C(=O)N(CCCCCO)[C@@H]3C1=O` (stereo not given in full), the z-score in [1] is -0.462; in experiment [2], -0.1 (inactive); in experiment [3], -0.401 (inactive); in experiment [5], -0.332 (inactive); in [6] it was -0.308 (inactive); in experiment [7] it was 0.593 (inactive). Moreover, the results for the z-score in experiment [8] and in experiment [9] were 0.923 (inactive) and 0.769, respectively. The composite z-score was 0.0416 (inactive) in [4] and 0.0357 in experiment [10].

In the case of `COC(=O)[C@H](Cc1ccccc1)N[C@H](/C=C/C1CC1)[C@@H](O)Cc1ccccc1`, the z-score was 1 in experiment [1]; -4.55 (inactive) in experiment [2]; 1.2 (inactive) in experiment [3]; -0.708 (inactive) in [5]; -1.44 (inactive) in experiment [6]; 1.58 (inactive) in experiment [7]. For the same compound, the results for the z-score in [8] and in [9] were 0.398 (inactive) and 0.663, respectively. Besides, the values for the composite z-score in experiment [4] and in [10] were 1.14 (inactive) and -0.195, respectively.

`COCCOC(=O)N1C(=O)[C@@]2(c3ccccc31)[C@H](C(N)=O)[C@H]1C(=O)O[C@H](c3ccccc3)[C@H](c3ccccc3)N1[C@@H]2c1ccc(O)cc1`: the z-score was -0.755 in experiment [1]; -0.494 (inactive) in experiment [2]; -0.593 (inactive) in experiment [3]; 0.806 (inactive) in experiment [5]; 0.275 (inactive) in [6]; 0.396 (inactive) in experiment [7]. In addition, the z-score in experiment [8] was 0.787 (inactive); in experiment [9] it was -1.01. The composite z-score in experiment [4] is -0.294 (inactive); in experiment [10], 0.175.

Regarding `COC(=O)[C@]1(CCC(=O)OC(C)(C)C)N=C(c2ccc(OCCCO)cc2)O[C@@H]1c1ccccc1`, the z-score in experiment [1] is -0.134; in experiment [2] it was -0.761 (inactive); in [3], -0.671 (inactive); in experiment [5], 0.438 (inactive); in experiment [6] it was 0.504 (inactive); in experiment [7], 3.37 (inactive). Moreover, the z-score in experiment [8] was 0.648 (inactive); in experiment [9], -1.47. Further, the composite z-score in experiment [4] was -0.134 (inactive); in experiment [10] it was 0.153.

With `CCOC(=O)C1=CCC(c2ccc(F)cc2)N(S(=O)(=O)c2ccc(C)cc2)C1` (stereo not given), the z-score in experiment [1] was -0.175; in experiment [2], 1.47 (inactive); in experiment [3], -0.866 (inactive); in experiment [5], 0.766 (inactive); in [6], 0.241 (inactive); in experiment [7], -0.614 (inactive). The z-score in [8] was -0.124 (inactive); in [9], -1.76. Also, the figures for the composite z-score in experiment [4] and in experiment [10] were -0.217 (inactive) and 0.206, respectively.

Consider `O=C1OCC=C[C@H]2OC34C=CCN(CCN5CCOCC5)C(=O)[C@H]3N(CCO)C(=O)[C@@H]4[C@@H]12` (stereo not given in full), for which the z-score in experiment [1] was 0.226; in experiment [2], -0.0819 (inactive); in experiment [3] it was -0.176 (inactive); in experiment [5], -0.608 (inactive); in experiment [6], -0.31 (inactive); in [7], -0.533 (inactive). Also, the z-score is -0.385 (inactive) in experiment [8] and -0.386 in experiment [9]. Further, the composite z-score in experiment [4] is -0.424 (inactive); in [10], -0.28.

As for `CC(c1ccccc1)C(O)C1C=CC2C(=O)N(C)C(=O)C2N1NC(=O)OC(C)(C)C` (stereo not given), the z-score in experiment [1] is -0.67; in experiment [2], -0.424 (inactive); in [3], -0.267 (inactive); in [5] it was 0.903 (inactive); in experiment [6], 0.732 (inactive); in experiment [7], -0.182 (inactive). Further, the z-score in experiment [8] was -0.339 (inactive); in experiment [9] it was 0.15. The values for the composite z-score in experiment [4] and in experiment [10] were -0.14 (inactive) and 0.184, respectively.

Turning to `CN(C)CCCCCCNC(=O)[C@@H]1C[C@@H]2C(=O)N[C@@H](CCCC[N+](C)(C)C)C(=O)N2[C@@H]1c1ccc(O)cc1`, the z-score in [1] was -0.916; in experiment [2], -0.661 (inactive); in experiment [3], -1.07 (inactive); in experiment [5] it was -0.0212 (inactive); in experiment [6], -0.0569 (inactive); in experiment [7], 0.301 (inactive). The values for the z-score in [8] and in [9] were 0.575 (inactive) and -0.746, respectively. In addition, the composite z-score in [4] is -1.06 (inactive); in experiment [10], 0.0785.

With `CCCCC(=C=CC[C@H](O)c1cccc(OCCO)c1)C[C@H](O)c1ccccn1`, the z-score in [1] is 1.7; in experiment [2], -1.1 (inactive); in experiment [3], 1.03 (inactive); in experiment [5] it was -0.235 (inactive); in experiment [6], -1.49 (inactive); in experiment [7] it was 1.58 (inactive). Also, the z-score in experiment [8] is 1.58 (inactive); in [9], 1.83. For the same compound, the figures for the composite z-score in experiment [4] and in [10] were -2.69 (inactive) and -0.188, respectively.
